Measured values: PubChem BioAssay (Tox21)
Records with an inconclusive call do not appear. The source made the active and inactive calls. Unless noted, the call rests on the fitted dose curve.

Legend:
[1] = qHTS assay to identify small molecule antagonists of the estrogen related receptor signaling pathway with the pleiotropic PPARgamma coactivator (PGC) from Tox21 10K library - cell viability counter screen (AID 1224840; active means well fitted cell-killing curve with a large enough effect in the repeat runs, not every such curve was filed as active; further: nearly all actives have a fitted effect of over 40% in size)
In short: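 Following seeding of 2,000 PGC/ERR cells/well and 6 hours' incubation, test compounds were delivered in DMSO. The plates then sat 17.5 hours at 37 C before a fluorogenic live-cell protease reagent (CellTiter-Fluor) was read after 30 min.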

[2] = qHTS assay to identify small molecule antagonists of the estrogen related receptor signaling pathway with the pleiotropic PPARgamma coactivator (PGC) from Tox21 10K library (AID 1224841; call rule not given here; further: actives are mostly falling curves and most rising ones were filed inactive; nearly all actives have a fitted effect of over 50% in size; further: potency means the concentration at half of the fitted maximal effect)
In short: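 qHTS antagonist format: PGC/ERR cells, 2k/well, compound in DMSO by pin transfer after 6 h attachment, 18 h treatment at 37 C, One-Glo luminescence read at 30 min.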

[3] = qHTS assay to identify small molecule agonists of the estrogen related receptor signaling pathway with the pleiotropic PPARgamma coactivator (PGC) from Tox21 10K library (AID 1224842; active means well fitted curve in the direction sought with a large enough effect in the repeat runs; an effect the other way counts as inactive or inconclusive; further: nearly all actives have a fitted effect of over 15% in size)
In short: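 Luminescence from One-Glo (30 min, room temperature) measured after PGC/ERR cells had 18 h at 37 C with pinned compound (23 nL in DMSO). Cells had been seeded at 2,000 per well and pre-incubated 6 h.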

[4] = molecular target: Thyrotropin receptor (Homo sapiens) (UniProt P16473); assay: qHTS assay to identify small molecule agonists of the thyroid stimulating hormone receptor (TSHR) signaling pathway (AID 1224843); further: nearly all actives have a fitted effect of over 45% in size
In short: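 HEK293 cells stably bearing the thyrotropin receptor were plated at 800 cells/well and challenged with compound (30 min, RT). Accumulated cAMP was quantified via cAMP-d2 competing for cryptate-tagged antibody.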

[5] = qHTS assay to identify small molecule agonists of the hypoxia (HIF-1) signaling pathway - cell viability counter screen (AID 1224844); further: nearly all actives have a fitted effect of over 50% in size
In short: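 Cells (HRE-bla ME-180, 2,000 per well) sat 5 hrs at 37C, got compound for 17 hrs, were read for CCF4-AM FRET, and were finally lysed with CellTiter-Glo for a 30 min room-temperature luminescence read.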

[6] = qHTS assay to identify small molecule agonists of H2AX (AID 1224845; active means well fitted activation curve with a large enough effect in the signal ratio in the repeat runs, not every such curve was filed as active; the % refers to the signal ratio)
In short: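 Phospho-H2AX Ser139 measured by HTRF (ex 320 nm; em 665 and 620 nm) after 24 hr antibody incubation. Compounds, 15 concentrations, 0.76% DMSO, were applied to CHO-K1 cells for 3hr at 37C before lysis.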

[7] = qHTS assay to identify small molecule agonists of the hypoxia (HIF-1) signaling pathway (AID 1224846; active means well fitted activation curve with a large enough effect in the signal ratio in the repeat runs, not every such curve was filed as active; the % refers to the signal ratio)
In short: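 A low-serum medium (0.5% dialyzed FBS) holding 2,000 HRE-bla ME-180 cells per well is preincubated for 5 hrs, dosed with compounds by pintool, and kept a further 17 hrs at 37C, 5% CO2 before CCF4-AM FRET detection of beta-lactamase.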

[8] = qHTS assay to identify small molecule agonists of H2AX - cell viability counter screen (AID 1224847);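 further: wild-type CHO-K1 cells; top concentration of the series differs between compounds; nearly all actives have a fitted effect of over 30% in size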
In short: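 CHO-K1 wt, 1000 cells/well, o/n 37C; cpds 15 conc, 3 h 37C, 0.76% DMSO; CellTiter-Glo, 30 min RT, luminescence.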

[9] = qHTS assay to identify small molecule antagonists of the estrogen related receptor (ERR) signaling pathway from Tox21 library (AID 1224848; active means well fitted curve in the direction sought with a large enough effect in the repeat runs; an effect the other way counts as inactive or inconclusive; further: nearly all actives have a fitted effect of over 50% in size)
In short: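 Reading was by luminescence 30 min after ONE-Glo addition. Before that, ERR cells at 2,000 per well had rested 6 h at 37 C/5% CO2 and then received pin-tooled compounds in DMSO for 18 h at 37 C.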

[10] = qHTS assay to identify small molecule agonists of the estrogen related receptor (ERR) signaling pathway from Tox21 library (AID 1224849); details: ERR reporter cell line, ONE-Glo luciferase, 18 h; at 92.4 µM (top of the series) unless noted; further: nearly all actives have a fitted effect of over 15% in size
In short: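 Screening used an NTP-provided ERR luciferase cell line. Compounds in DMSO were added 6 h after seeding and left 18 h at 37 C before a 30 min ONE-Glo step and luminescence reading.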
On the % scale 0 is the no-effect control and ±100 the full control effect.

Chain of Thyrotropin receptor (Homo sapiens) (P16473 whole entry, looked up): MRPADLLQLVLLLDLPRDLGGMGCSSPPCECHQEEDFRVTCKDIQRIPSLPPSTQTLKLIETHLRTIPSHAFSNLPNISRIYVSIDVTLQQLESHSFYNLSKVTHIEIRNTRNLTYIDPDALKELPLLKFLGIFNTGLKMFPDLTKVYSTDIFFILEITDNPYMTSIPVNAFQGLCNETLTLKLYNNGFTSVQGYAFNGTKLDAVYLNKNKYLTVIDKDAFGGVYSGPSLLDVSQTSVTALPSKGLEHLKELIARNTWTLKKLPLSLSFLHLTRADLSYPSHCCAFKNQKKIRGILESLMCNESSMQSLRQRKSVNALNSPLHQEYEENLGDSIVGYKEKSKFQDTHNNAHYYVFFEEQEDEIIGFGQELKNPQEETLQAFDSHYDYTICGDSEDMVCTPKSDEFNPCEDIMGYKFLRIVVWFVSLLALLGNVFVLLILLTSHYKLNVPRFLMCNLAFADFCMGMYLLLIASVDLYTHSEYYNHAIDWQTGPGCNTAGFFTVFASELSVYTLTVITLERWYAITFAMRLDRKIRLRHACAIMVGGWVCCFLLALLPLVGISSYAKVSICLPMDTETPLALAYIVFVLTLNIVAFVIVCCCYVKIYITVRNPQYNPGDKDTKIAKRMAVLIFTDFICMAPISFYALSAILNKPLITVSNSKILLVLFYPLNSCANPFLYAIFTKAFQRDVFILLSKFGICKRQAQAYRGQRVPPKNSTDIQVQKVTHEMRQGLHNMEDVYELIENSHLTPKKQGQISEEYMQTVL

N=C(N)N
inactive: outcome [1] | Potency [2] | Potency [3] | Potency [4] | outcome [5] | outcome [6] | outcome [7] | outcome [8] | outcome [9] | activity change, positive = activation [10] 0.947% [at 42.5 µM]

N[C@H]1C(O)O[C@H](CO)[C@@H](O)[C@@H]1O (some centres undefined)
inactive: outcome [1] | Potency [2] | Potency [3] | Potency [4] | outcome [5] | outcome [6] | outcome [7] | outcome [8] | outcome [9] | activity change, positive = activation [10] 3.25% [at 42.5 µM]

CC1(C)CC(N)CC(C)(C)N1
inactive: outcome [1] | Potency [2] | Potency [3] | Potency [4] | outcome [5] | outcome [6] | outcome [7] | outcome [9] | activity change, positive = activation [10] 4.2%

O=C1Nc2ccccc2C1=O
inactive: outcome [1] | Potency [3] | Potency [4] | outcome [5] | outcome [6] | outcome [7] | outcome [8] | outcome [9] | activity change, positive = activation [10] -1.92%
active: Potency [2] 13.6 µM

N=C(N)S(=O)O
inactive: outcome [1] | Potency [2] | Potency [3] | Potency [4] | outcome [5] | outcome [6] | outcome [7] | outcome [9] | activity change, positive = activation [10] 2.21%

CCCCCCCCCCCC(C)=O
inactive: outcome [1] | Potency [2] | Potency [3] | Potency [4] | outcome [5] | outcome [6] | outcome [8] | outcome [9] | activity change, positive = activation [10] -0.269%

NC(=O)CC[C@@H](N)C(=O)O
inactive: outcome [1] | Potency [2] | Potency [3] | Potency [4] | outcome [5] | outcome [6] | outcome [7] | outcome [8] | outcome [9] | activity change, positive = activation [10] 1.56% [at 42.5 µM]

CCCCN1C(=O)c2ccccc2C1=O
inactive: outcome [1] | Potency [2] | Potency [3] | Potency [4] | outcome [5] | outcome [6] | outcome [7] | outcome [9] | activity change, positive = activation [10] 6.09%

CCCCCCCCOCCC#N
inactive: outcome [1] | Potency [2] | Potency [3] | Potency [4] | outcome [5] | outcome [6] | outcome [7] | outcome [8] | outcome [9] | activity change, positive = activation [10] 3%

Cc1ccc(OC(=O)CC(C)C)cc1
inactive: outcome [1] | Potency [2] | Potency [3] | Potency [4] | outcome [5] | outcome [6] | outcome [7] | outcome [9] | activity change, positive = activation [10] -0.118%

COC(=O)N/N=C/c1c[n+]([O-])c2ccccc2[n+]1[O-]
inactive: outcome [1] | Potency [2] | Potency [3] | Potency [4] | outcome [5] | outcome [7] | outcome [8] | outcome [9] | activity change, positive = activation [10] 16.4% [at 42.5 µM]

CCC(C)(C)C
inactive: outcome [1] | Potency [2] | Potency [3] | Potency [4] | outcome [5] | outcome [6] | outcome [7] | outcome [8] | outcome [9] | activity change, positive = activation [10] -3.65%

C=CCn1cc[n+](C)c1
inactive: outcome [1] | Potency [2] | Potency [3] | Potency [4] | outcome [5] | outcome [6] | outcome [7] | outcome [8] | outcome [9] | activity change, positive = activation [10] 5.14%

CC/C=C/CCCCCCCCCCOC(C)=O
inactive: outcome [1] | Potency [2] | Potency [3] | Potency [4] | outcome [5] | outcome [6] | outcome [9] | activity change, positive = activation [10] 0.111%

CC(=O)SCC(CC(=O)c1ccc(C)cc1)C(=O)O (centres undefined)
inactive: outcome [1] | Potency [2] | Potency [3] | Potency [4] | outcome [5] | outcome [6] | outcome [7] | outcome [8] | outcome [9] | activity change, positive = activation [10] 8.89% [at 42.5 µM]

C=COCCCCO
inactive: outcome [1] | Potency [2] | Potency [3] | Potency [4] | outcome [5] | outcome [6] | outcome [7] | outcome [8] | activity change, positive = activation [10] -29.3%

CCCCOCCCC
inactive: outcome [1] | Potency [2] | Potency [3] | Potency [4] | outcome [5] | outcome [6] | outcome [7] | outcome [8] | outcome [9] | activity change, positive = activation [10] 4.99%

CC(=O)Nc1ccc(OCCOCCOc2ccc(NC(C)=O)cc2)cc1
inactive: outcome [1] | Potency [2] | Potency [3] | Potency [4] | outcome [5] | outcome [6] | outcome [7] | outcome [8] | activity change, positive = activation [10] -16.6% [at 42.5 µM]

CCC(C)c1nccnc1OC (centres undefined)
inactive: outcome [1] | Potency [2] | Potency [3] | Potency [4] | outcome [5] | outcome [6] | outcome [7] | outcome [8] | outcome [9] | activity change, positive = activation [10] 1.46%

CC/C=C\CCOC(=O)c1ccccc1
inactive: outcome [1] | Potency [2] | Potency [3] | Potency [4] | outcome [5] | outcome [7] | outcome [8] | outcome [9] | activity change, positive = activation [10] 5.28%

Cc1nnc(C(=O)NC(C)(C)c2nc(C(=O)NCc3ccc(F)cc3)c(O)c(=O)n2C)o1
inactive: outcome [1] | Potency [2] | Potency [3] | Potency [4] | outcome [5] | outcome [6] | outcome [7] | outcome [8] | outcome [9] | activity change, positive = activation [10] 9.04% [at 42.5 µM]

COC(=O)/C=C(\C)CCC=C(C)C
inactive: outcome [1] | Potency [2] | Potency [3] | Potency [4] | outcome [5] | outcome [6] | outcome [7] | outcome [8] | outcome [9] | activity change, positive = activation [10] 1.22%
